Several values for one entry are separate records, joined by “and”; a condition that tells them apart may be missing. Identical values can stand only once. Inconclusive results are not listed. Activity calls are given as the source filed them. Calls come from the whole dose curve; as a rule, active = well fitted curve in the direction sought with a large enough effect; inconclusive = small, poorly fitted or top-dose-only effect, or another doubt; inactive = no such curve, though single readings can be large; an effect the other way counts as inactive or inconclusive.
How the values were obtained:
[1] = molecular target: Cellular tumor antigen p53 (Homo sapiens) (UniProt P04637); assay: Primary qHTS for small molecule compounds that upregulate eGFP-tagged delta133p53alpha (in N-terminal) cells. (AID 2060322); conditions: NCI-H358 eGFP-delta133p53alpha fluorescence, 24 h; activation: stronger effect = higher value;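 note: series mostly up to about 56 µM; 0% = DMSO vehicle and 100% = reference activator; nearly all actives have a fitted effect of over 75% in size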
Cellular tumor antigen p53 (Homo sapiens), sequence (P04637 whole entry, looked up): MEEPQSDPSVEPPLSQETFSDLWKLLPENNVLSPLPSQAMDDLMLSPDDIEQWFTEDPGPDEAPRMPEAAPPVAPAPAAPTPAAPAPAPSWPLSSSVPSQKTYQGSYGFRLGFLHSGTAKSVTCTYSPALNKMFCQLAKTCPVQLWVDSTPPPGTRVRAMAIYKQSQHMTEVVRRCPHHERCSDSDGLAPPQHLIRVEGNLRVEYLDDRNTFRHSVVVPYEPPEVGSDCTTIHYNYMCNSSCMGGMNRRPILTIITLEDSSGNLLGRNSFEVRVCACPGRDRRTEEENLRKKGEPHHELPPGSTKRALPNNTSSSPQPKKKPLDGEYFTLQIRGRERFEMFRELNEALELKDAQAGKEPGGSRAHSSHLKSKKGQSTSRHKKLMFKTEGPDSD
Procedure, shortened: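 NCI-H358 cells pre-induced 24 h with 10 ng/ml doxycycline to express N-terminal eGFP-delta133p53alpha, then dosed 24 h at 37C without doxycycline; fixed, Hoechst-stained, GFP intensity by laser scanning cytometry, normalized to DMSO (0%) and 57.5 uM 5-azacytidine (100%).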

[2] = molecular target: Aldehyde dehydrogenase, mitochondrial (Homo sapiens) (UniProt P05091); assay: qHTS for Inhibitors of the Aldehyde Dehydrogenase Family (ALDH2) Primary screen (AID 2061308);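 note: plate controls were vehicle for no effect and reference inhibitor for full effect; nearly all actives have a fitted effect of over 55% in size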
[3] = molecular target: Retinaldehyde dehydrogenase 3 (Homo sapiens) (UniProt P47895); assay: qHTS for Inhibitors of the Aldehyde Dehydrogenase Family (ALDH1A3) Primary screen (AID 2061315);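 note: plate controls were DMSO vehicle for no effect and reference inhibitor for full effect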

CC(=O)c1ccc2c(c1)C(O)C(C(C)(C)O)O2 (stereo not drawn)
inactive: activation [1] -6.11% | Potency [2] | Potency [3]

C=C1C(OC(=O)/C(C)=C\C)[C@@]23CCC4[C@@](C)(CCC[C@@]4(C)C(=O)O)C2CC[C@H]1C3OC(C)=O (stereo partly drawn)
inactive: activation [1] -28.2% | Potency [2] | Potency [3]

CC(=O)O[C@@H]1c2c(C)coc2C(=O)[C@@]23O[C@@H]2CC[C@H](C)[C@@]13C
inactive: activation [1] -2.68% | Potency [2] | Potency [3]

COC1OC(OC)C(O)(CCC2(C)C(C)CCC3(C)C2CC(O)C(O)C32CO2)C1O (stereo not drawn)
inactive: activation [1] 0.763% | Potency [2] | Potency [3]

CC(=O)OC1CC(C)(C(=O)O)CC2C3=CC(=O)C4C5(C)CCC(OC6OC(C(=O)O)C(O)C(O)C6OC6OC(C(=O)O)C(O)C(O)C6O)C(C)(C)C5CCC4(C)C3(C)CCC12C (stereo not drawn)
inactive: activation [1] -4.46% | Potency [2] | Potency [3]

Clc1ccc(Nc2nc3ccccc3c3nc(C4CCCCC4)[nH]c23)cc1Cl
inactive: activation [1] 22% | Potency [2] | Potency [3]

CC1=CCC2C(C)(CO)CCCC2(C)C1CC12OC1C(O)C(CO)=CC2O (stereo not drawn)
inactive: activation [1] 12.2% | Potency [2] | Potency [3]

CC1(C)CC[C@]2(C(=O)O[C@@H]3O[C@H](CO)[C@@H](O)[C@H](O)[C@H]3O)CC[C@]3(C)C(=CCC4[C@@]5(C)CC[C@H](O[C@@H]6O[C@H](C(=O)O)[C@@H](O)[C@H](O[C@@H]7O[C@H](CO)[C@H](O)[C@H](O)[C@H]7O)[C@H]6O)C(C)(C)C5CC[C@]43C)C2C1 (stereo partly drawn)
inactive: activation [1] -9.92% | Potency [2] | Potency [3]

COc1cc(C#N)ccc1S(=O)(=O)Nc1ccc2c(c1)cc(C)c(=O)n2C
inactive: activation [1] -7% | Potency [2] | Potency [3]

C[N+]1(C)[C@@H]2C[C@@H](OC(=O)C(O)(c3cccs3)c3cccs3)C[C@H]1[C@@H]1O[C@@H]12
inactive: activation [1] 8.63% | Potency [2] | Potency [3]

C=CC(C)(C)c1[nH]c2cc3c(cc2c1CC1NC(=O)C2=CCCN2C1=O)C=CC(C)(C)O3 (stereo not drawn)
inactive: activation [1] -10.7% | Potency [2] | Potency [3]

Nc1c(NC/C=C\COc2cc(CN3CCCCC3)ccn2)c(=O)c1=O
inactive: activation [1] -10.3% | Potency [2] | Potency [3]

COc1cc(C(C)=O)ccc1O[C@@H]1O[C@H](CO)[C@@H](O)[C@H](O)[C@H]1O
inactive: activation [1] -7.63% | Potency [2] | Potency [3]

CC(=O)/C=C/C1(O)C(C)=CC(=O)CC1(C)C (stereo not drawn)
inactive: activation [1] 14.3% | Potency [2] | Potency [3]

OC(CN1CCN(c2cccc(Cl)c2)CC1)C(c1ccccc1)c1ccccc1 (stereo not drawn)
inactive: activation [1] -15.1% and 17% | Potency [2] | Potency [3]

COC(=O)[C@H](O)[C@H]1C(C)(C)[C@H](OC(=O)C(C)C)[C@@]2(O)C(=O)[C@]1(C)C1CC[C@]3(C)C(CC(=O)O[C@H]3c3ccoc3)[C@]13O[C@@H]32 (stereo partly drawn)
inactive: activation [1] 6.11% | Potency [2] | Potency [3]

CC(=O)N[C@H]1[C@H](O[C@H]2CC[C@@]3(C)C(CC[C@]4(C)C3CC=C3[C@@H]5CC(C)(C)CC[C@]5(C(=O)OC5OCC(O)C(O)C5O)CC[C@]34C)C2(C)C)O[C@H](COC2OC(C)C(O)C(OC3OC(C)C(O)C(O)C3O)C2O)[C@@H](O)[C@@H]1O (stereo partly drawn)
inactive: activation [1] -26% | Potency [2] | Potency [3]

O=C(Nc1ccc(N(Cc2ccsc2)C(=O)Cn2nnc3ccccc32)cc1)C1CC1
inactive: activation [1] 11.6% | Potency [2] | Potency [3]

COC(=O)c1ccc(OC)cc1O[C@@H]1O[C@H](CO[C@@H]2OC[C@@H](O)[C@H](O)[C@H]2O)[C@@H](O)[C@H](O)[C@H]1O
inactive: activation [1] -22.3% | Potency [2] | Potency [3]

CO[C@H]1[C@@H](O)[C@H](O[C@H]2CC[C@@]3(C)C(CCC4C3CC[C@]35COC6(COC(=O)C6)C3CCC45O)C2)O[C@@H](C)[C@@H]1OC1OC(CO)C(OC2OC(CO)C(O)C(O)C2O)C(O)C1O (stereo partly drawn)
inactive: activation [1] 6.87% | Potency [2] | Potency [3]

COC1C(OC(=O)/C=C/C=C/C=C/C=C/C(=O)O)CCC2(CO2)C1C1(C)OC1CC=C(C)C (stereo not drawn)
inactive: activation [1] 10.7% | Potency [2] | Potency [3]
